About 79,000 compounds went through this panel and 15% of them were active in at least one assay; those are over-represented in the sample as a whole. The source made the active and inactive calls. Cut-off read from the data, not from the text of the source: active = growth inhibition above about 70%; inactive = the rest.

This assay is described as follows: NCI Yeast Anticancer Drug Screen. Data for the cln2 rad14 strain (AID 165).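 Note: 0% = growth equal to vehicle treated cultures.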 The conditions noted are these: S. cerevisiae cln2 rad14 strain, at 50.0 µM, hits give high values. The essentials:
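Compounds are applied to the cln2 rad14 yeast strain, and growth is then compared with that of vehicle-treated cultures to give inhibition.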
For `CCCCCNC(=O)c1csc(-c2csc(CCNC(C)=O)n2)n1`, the growth inhibition is -26.1% (inactive).

With `COc1ccc(-c2oc3cc(OC)c(OC)c(OC)c3c(=O)c2O)cc1O`, the growth inhibition was 44.8% (inactive).

Regarding `CC1=C(C(=O)NN)CC/C1=N\N`, the growth inhibition is -10.6% (inactive).

Consider `O=[N+]([O-])c1ccc(N/N=C(/c2ccc3ccccc3c2)c2ccccc2F)c([N+](=O)[O-])c1`, for which the growth inhibition is -12% (inactive).

As to `Nc1ccn(C2CC(F)C(CO)O2)c(=O)n1` (stereo not given), the growth inhibition is 1.5% (inactive).

Turning to `Cc1cn(-c2c(C)c(C)c(-n3c(C)ccc3C)c(C)c2C)cc1C`, the growth inhibition is -15.8% (inactive).

Turning to `CC(O)CSCC(C)O` (stereo not given), the growth inhibition was 12.4% (inactive).

For the compound `CCOC(=O)C(=CNC(=S)Nc1ccc(Cl)c(Cl)c1)C(=O)OCC`, the growth inhibition was 45.6% (inactive).

Take `COc1ccccc1N(CN1C(=O)CCC1C(=O)O)C(C)=O` (stereo not given): the growth inhibition is 7.25% (inactive).

For `CC1=CC(C)(C)Nc2ccccc21`, the growth inhibition is -3.95% (inactive).

`Cc1ccc(N=NC2=C3Sc4ccccc4N=C2N(c2ccc(Br)cc2)C(=S)N3c2ccc(Cl)cc2)cc1`: the growth inhibition is 18.9% (inactive).

In the case of `CCN(CC)C(=S)N1CCCCC1`, the growth inhibition was -65.4% (inactive).

Turning to `O=C(c1cccc([N+](=O)[O-])c1)N1CCOCC1`, the growth inhibition was -36.4% (inactive).

Consider `Cc1ccc(N2C(=O)/C(=C/c3ccc(N(CCC#N)CCC#N)cc3)CC2(O)c2ccccc2)cc1` (stereo not given), for which the growth inhibition was -23.8% (inactive).

In the case of `O=C(c1cc([N+](=O)[O-])cc([N+](=O)[O-])c1)N1CCCC1`, the growth inhibition is -25.1% (inactive).

For the compound `CCOc1ccc(NC(=O)c2cccc(C(=O)Nc3ccc(OCC)cc3)c2)cc1`, the growth inhibition was -20.9% (inactive).

In the case of `Cc1cc(C)c(N(C)C(=O)CCC(=O)O)c(Br)c1`, the growth inhibition is 0.05% (inactive).

Consider `COc1cc(NCCN=C(N)NC#N)c2ncccc2c1`, for which the growth inhibition was -18.4% (inactive).

In the case of `CCOC(=O)c1ccc(-c2ccc(C(=O)OCC)cc2[N+](=O)[O-])c([N+](=O)[O-])c1`, the growth inhibition was 17% (inactive).

Regarding `Cc1ccc(S(=O)(=O)OCC(C)(C)CC#N)cc1`, the growth inhibition was 16.9% (inactive).

Regarding `C1C[OH+]CCNCC[OH+]CC[OH+]CCN1.[Cl-].[Pt+4]`, the growth inhibition is -9.05% (inactive).

Regarding `COc1cc(OC)c(/C=C2\N=C(C)N(Nc3nnc(NN4C(=O)/C(=C/c5c(OC)cc(OC)cc5OC)N=C4C)c4ccccc34)C2=O)c(OC)c1`, the growth inhibition is -2.5% (inactive).

`O=C1/C(=N\O)C2CCC1C2` (stereo not given): the growth inhibition was 2.5% (inactive).

For `CCOC(=O)c1ccc(NC(=O)Nc2cc(Cl)ccc2OC)cc1`, the growth inhibition was -2.9% (inactive).

Regarding `O=C(O)CCc1ccc2c(c1)CC1(Cc3ccccc3C1)C2`, the growth inhibition is 52.6% (inactive).

For `COc1ccc(C(=CCC(C)C2CCC3[C@@H]4C(OC(C)=O)CC5CC(OC(C)=O)CC[C@]5(C)C4CC(OC(C)=O)[C@]23C)c2ccc(OC)cc2)cc1` (stereo not given in full), the growth inhibition was 13.5% (inactive).

Consider `CC1=CC(C)(C)N=C2SC(c3ccc(N)cc3)=NN12`, for which the growth inhibition was 5.9% (inactive).

For the compound `CN(C)c1ccc(/C=C/C(=O)/C=C/c2ccc(N(C)C)cc2)cc1`, the growth inhibition was 7.6% (inactive).

As for `O=C(Nc1ccc(Cl)cc1Cl)C(=O)C(C(=O)c1ccncc1)C1OC(=O)c2ccccc21` (stereo not given), the growth inhibition is 23.4% (inactive).

As for `OCCCOCc1ccccc1`, the growth inhibition was 30.3% (inactive).

In the case of `COc1cc(NCC2COc3c(ccc(OC)c3OC)C2=O)c([N+](=O)[O-])cc1OC` (stereo not given), the growth inhibition was 15.4% (inactive).

As for `CC(C)(C)/C=C/N=NNc1ccccc1C(=O)NC(C)(C)C`, the growth inhibition was -54.5% (inactive).

Turning to `CC(=O)OCC(OC(C)=O)C(OC(C)=O)C(OC(C)=O)c1cnn(-c2ccccc2)n1` (stereo not given), the growth inhibition was -22.8% (inactive).

With `NCCCc1ccc(C(=O)O)cc1`, the growth inhibition is -40.2% (inactive).

With `CCOC(=O)Nn1c(C)nnc1CC#N`, the growth inhibition is -16.8% (inactive).

In the case of `CC(=O)/C=C/CCC(=O)/C=C/C(=O)OC(CCC(=O)/C=C/C(=O)O)CC(C)=O` (stereo not given), the growth inhibition is 19.1% (inactive).

As to `Cc1cc2nc(CCC(=O)O)c(=O)[nH]c2cc1C`, the growth inhibition was 13.8% (inactive).

As to `CCOc1ccc(NC(=O)C2=C(C)NC(C)=C(C(=O)Nc3ccc(OCC)cc3)C2c2ccccc2)cc1`, the growth inhibition was -17.1% (inactive).

As to `CCOC(=O)C(C)(C)Oc1ccc2c(-c3ccc(Cl)cc3)cc(=O)oc2c1`, the growth inhibition is 7.65% (inactive).

Regarding `Cc1ccc(N=C2N=C(N3CC(C)OC(C)C3)c3ccccc32)cc1` (stereo not given), the growth inhibition was -7.8% (inactive).

For the origin of these results see PubChem BioAssay (NCI).
